# Publication PMC5540273 (PLoS ONE, 2017)
# Assays:
# Conditions in all cases: concentration: 1 μM, replicates: in singlicate; n = 1
# DCAMKL2 = test system: T1, DCAMKL2
# T1 construct: gene DCLK2
# DCAMKL3 = test system: T2, DCAMKL3
# T2 construct: gene DCLK3
# DDR1 = test system: DDR1
# DDR2 = test system: DDR2
# DLK = test system: T3, DLK
# T3 construct: gene MAP3K12
# DMPK2 = test system: T4, DMPK2
# T4 construct: gene CDC42BPG
# DMPK = test system: DMPK
# DRAK1 = test system: T5, DRAK1
# T5 construct: gene STK17A
# DRAK2 = test system: T6, DRAK2
# T6 construct: gene STK17B
# DYRK1A = test system: DYRK1A
# DYRK1B = test system: DYRK1B
# DYRK2 = test system: DYRK2
# EGFR = test system: EGFR
# EIF2AK1 = test system: EIF2AK1
# EPHA1 = test system: EPHA1
# EPHA2 = test system: EPHA2
# EPHA3 = test system: EPHA3
# EPHA4 = test system: EPHA4
# EPHA5 = test system: EPHA5
# EPHA6 = test system: EPHA6
# 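Note: KINOMEscan kinase panel screen.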
Structure (SMILES),%Inh (DCAMKL2) [%],%Inh (DCAMKL3) [%],%Inh (DDR1) [%],%Inh (DDR2) [%],%Inh (DLK) [%],%Inh (DMPK2) [%],%Inh (DMPK) [%],%Inh (DRAK1) [%],%Inh (DRAK2) [%],%Inh (DYRK1A) [%],%Inh (DYRK1B) [%],%Inh (DYRK2) [%],%Inh (EGFR) [%],%Inh (EIF2AK1) [%],%Inh (EPHA1) [%],%Inh (EPHA2) [%],%Inh (EPHA3) [%],%Inh (EPHA4) [%],%Inh (EPHA5) [%],%Inh (EPHA6) [%]
COc1cc(Nc2nccc(-c3c(-c4cccc(NC(=O)c5c(F)cccc5F)c4)nn4ncccc34)n2)cc(OC)c1OC [GSK327238],0,43,100,95.2,2,100,8,0,0,23,33,16,100,0,86,71,42,65,0,49
Cc1ccc(F)c(C(=O)Nc2cccc(-c3nn4ccccc4c3-c3ccnc(Nc4cccc(F)c4)n3)c2)c1F [GSK361061],13,70,100,87,7,85,13,0,0,11,0,5,99.1,9,32,26,25,20,1,32
Cl.Cl.NCC(NCc1ccc(-c2ccnc3[nH]ccc23)s1)c1ccccc1 (centres unmarked) [GSK1321565],0,0,0,34,0,25,81,75,6,38,25,80,24,0,24,0,0,0,0,0
Cc1ccc(C(=O)N2CC[C@@H](O)C2)cc1-n1c(C)cc(OCc2ccc(F)cc2F)c(Br)c1=O,0,0,99,94.6,0,0,0,0,0,0,0,0,0,0,78,76,42,0,0,0
Clc1ccc(-c2nn3ncccc3c2-c2ccnc(Nc3ccc4c(c3)OCCO4)n2)cc1 [GW829116],0,0,98.5,95.9,0,92.9,0,0,0,0,0,0,84,0,0,0,0,12,19,34
CCc1ccc(-c2ccc3c(c2)-c2c(cnn2C)S(=O)(=O)N3C)cc1,0,0,0,2,0,0,0,0,0,0,3,0,15,0,0,0,0,1,8,0
COc1ccc(Nc2nccc(NCCNC(=O)c3cc4ccccc4s3)n2)cc1 [GSK1379896],0,0,0,15,0,0,0,0,0,0,0,5,19,0,0,8,0,0,0,0
CC(C)(C)c1ccc2nccc(Nc3cccc(O)c3)c2c1 [GW856795],0,0,62,47,16,0,3,5,1,0,48,51,63,0,74,18,21,18,37,18
CN(C)Cc1ccc(-c2ccc3c(Nc4ccc(Oc5ccccn5)cc4)ccnc3c2)o1 [GW567148],0,0,38,45,69,0,0,4,0,13,0,0,53,0,79,1,0,60,0,53
Nc1n[nH]c2cnc(-c3ccccc3)cc12 [SB-642124],0,10,2,18,19,0,31,44,0,91.4,75,88,38,4,26,16,0,12,0,6
